HepG2 tox: counter-screen for TGF-b inhibitors: cytotoxicity in HepG2 cells; HepG2 CAGA-GFP viability, ATP luminescence, 18 h; Potency, µM (titrated, usually from 46.1 µM), most hits filed as cytotoxic; AID 588856; hit rate 0.76% among 410,000
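CellTiter-Glo luminescence gave cytotoxicity after 18 hours at 37 degrees C. The cells were HepG2 CAGA-GFP in 1% FBS DMEM, stimulated with 500 pg/mL TGF-beta after compound addition. %Activity was normalised to no-cell wells (complete cell-killing) and DMSO (no toxicity), and curves were fitted and classified.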
DT40 TDP1 CPT: DT40-hTDP1 cell growth loss with CPT; hit rate 12% among 420,000; chicken DT40 Tdp1-/-;hTDP1 cells + 20 nM CPT, ATP luminescence, 48 h; Potency, µM (titrated, usually from 46.2 µM), hits mostly inhibitors; AID 686979; note: nearly all actives have a fitted effect of over 55% in size
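Cell growth measured by CellTiter-Glo luminescence after a minimum 48 h, 37 C compound exposure with 20 nM CPT in Tdp1-knockout DT40 cells stably expressing hTDP1, seeded 400/well; qHTS titration format.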
TDP1 cell noCPT: qHTS for Inhibitors of human tyrosyl-DNA phosphodiesterase 1 (TDP1): qHTS in cells in absence of CPT | DT40 Tdp1-/- hTDP1 cells, no CPT, ATP luminescence, 48 h | Potency, µM (highest dose often 46.2 µM), actives largely listed as inhibitors | hit rate 15% among 420,000 | AID 686978, 2013; note: nearly all actives have a fitted effect of over 55% in size
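Chicken DT40 Tdp1-/- cells stably complemented with human TDP1 were seeded at 400 cells/well with DMSO in place of 20 nM camptothecin. After compound pinning, cells grew at least 48 hr at 37 °C; viability read by CellTiter-Glo luminescence.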
ASM inhibitor: human S-ASM enzyme inhibition | Potency, µM (series often up to 57.5 µM), actives largely listed as inhibitors | P17405 | placental ASM, HMU-PC fluorogenic substrate, 60 min | hit rate 0.006% among 340,000 | AID 504937
Target sequence (P17405 47-631 limits assumed): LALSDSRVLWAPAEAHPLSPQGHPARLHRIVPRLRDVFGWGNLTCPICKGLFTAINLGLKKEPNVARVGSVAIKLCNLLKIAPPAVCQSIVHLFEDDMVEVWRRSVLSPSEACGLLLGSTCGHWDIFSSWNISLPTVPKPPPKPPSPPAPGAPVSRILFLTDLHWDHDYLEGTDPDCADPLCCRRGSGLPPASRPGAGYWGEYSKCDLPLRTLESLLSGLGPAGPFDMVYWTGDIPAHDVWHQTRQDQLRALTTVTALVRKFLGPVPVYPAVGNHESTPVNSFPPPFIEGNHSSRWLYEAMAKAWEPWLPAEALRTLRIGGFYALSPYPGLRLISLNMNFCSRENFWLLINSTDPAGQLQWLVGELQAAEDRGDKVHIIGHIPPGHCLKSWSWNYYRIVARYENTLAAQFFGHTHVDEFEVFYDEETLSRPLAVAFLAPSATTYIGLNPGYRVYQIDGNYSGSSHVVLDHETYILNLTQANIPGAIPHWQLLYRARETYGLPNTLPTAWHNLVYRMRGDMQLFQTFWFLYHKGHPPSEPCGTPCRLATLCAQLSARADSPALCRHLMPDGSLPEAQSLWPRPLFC
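Fluorogenic HMU-PC substrate (9 uM final) is turned over by placental ASM in 60 min at 37 C after a 10 min compound preincubation. Reaction ended by alkaline stop (pH 10), with fluorescence read at 386/447 nm.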
TGFb inhibitor: TGF-b pathway inhibition; HepG2 CAGA-GFP TGF-b/SMAD3 reporter, GFP fluorescence, 18 h; TGF-beta stimulated, 500 pg/mL final; hit rate 1.2% among 410,000; Potency, µM (highest dose often 46.1 µM), most hits filed as inhibitors; AID 588855; note: nearly all actives have a fitted effect of over 65% in size
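Read-out: total well GFP (ex488/em500-530) summed from mean per-cell fluorescence. Cells: HEPG2 CAGA-GFP, 1% FBS DMEM, 18 h at 37 degrees C with 500 pg/mL final TGF-beta. Unstimulated wells served as the full-inhibition control; stimulated DMSO wells = 0%.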
IL1B secr inh: blocks inflammasome-driven IL-1 beta release; THP-1 LPS/ATP IL-1B secretion, AlphaLISA, 16 h; stronger effect = lower value; activity change, % at 57.5 µM; hit rate 4.7% among 360,000; AID 743279; in the data active = activity change below about -50%; inconclusive = mostly about -30% to -49%
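THP-1 cells pretreated 1 hr with compounds (up to 57.5 uM final), then stimulated with LPS (250 ng/mL final) plus ATP (1.25 mM final); secreted IL-1B measured by AlphaLISA after 16 hr, decreased signal indicating inhibition.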
Large screens that a line does not name were inactive. A selection: hits, their analogues and other compounds. The true share with any hit is near 19%. Unless noted, calls come from the whole dose curve; as a rule, active = well fitted curve in the direction sought with a large enough effect; inconclusive = small, poorly fitted or top-dose-only effect, or another doubt; inactive = no such curve, though single readings can be large; an effect the other way counts as inactive or inconclusive.

Cc1ccc(NC(=O)CSc2nc(=O)n(Cc3ccccn3)c3c2CCC3)cc1F	DT40 TDP1 CPT inconclusive, TDP1 cell noCPT 16.4µM, TGFb inhibitor inconclusive (no result: ASM inhibitor, IL1B secr inh)
CCC(=O)NNc1ncnc2c1cnn2-c1ccc(C)c(Cl)c1	none (no result: ASM inhibitor, IL1B secr inh)
CCC(C)(C)c1ccc(OCC(=O)Nc2ccncc2)cc1	DT40 TDP1 CPT inconclusive
COC(=O)C1(C(F)(F)F)C2C=CC(C2)N1S(=O)(=O)c1ccc(C)cc1 (stereo unspecified)	DT40 TDP1 CPT 23.1µM, TDP1 cell noCPT 20.6µM
Cc1ccccc1Nc1ncnc2c1cnn2C	DT40 TDP1 CPT inconclusive, TDP1 cell noCPT inconclusive
CCCC(C(=O)Nc1ccc(S(=O)(=O)N2CCCC2)cc1)c1ccccc1 (stereo unspecified)	DT40 TDP1 CPT 21µM, TDP1 cell noCPT inconclusive, TGFb inhibitor inconclusive
COc1cccc(/C=N/Nc2nc(N3CCCC3)nc(N3CCCC3)n2)c1O	DT40 TDP1 CPT inconclusive, TDP1 cell noCPT 21µM, IL1B secr inh -100
Cc1cccc(-n2ncc3c(NCCCO)ncnc32)c1	none
CCCCN(C)C(=O)CNC(=O)c1nn(-c2ccc(OC)cc2OC)c(=O)c2ccccc12	none
CCc1cc(C(c2cccc(OC)c2)N2CCOCC2)c(NC(=O)c2ccccc2)s1 (stereo unspecified)	DT40 TDP1 CPT inconclusive, TDP1 cell noCPT 14.6µM, TGFb inhibitor inconclusive, IL1B secr inh inconclusive
O=C1c2cccc3cccc(c23)C(=O)N1CCN1CCN(CC(O)COc2ccccc2)CC1 (stereo unspecified)	none
C=CCn1c(N)c(C(=O)Nc2cccc(C)c2)c2nc3ccccc3nc21	IL1B secr inh -61
Cc1ccc(NC(=S)NCCc2c[nH]c3ccccc23)cc1	DT40 TDP1 CPT inconclusive, TDP1 cell noCPT 23µM, TGFb inhibitor inconclusive
Cc1ccc([N+](=O)[O-])cc1N/C=C1\CCc2ccccc2C1=O	DT40 TDP1 CPT 21µM, TDP1 cell noCPT inconclusive
Cc1ccc(S(=O)(=O)N(C)/N=C/c2ccc(N(C)C)cc2)cc1	TDP1 cell noCPT inconclusive
Cc1ccc(NC(=O)Nc2nc3ccccc3s2)cc1NC(=O)Nc1nc2ccccc2s1	DT40 TDP1 CPT inconclusive, TDP1 cell noCPT 13µM
CCc1nnc(NC(=O)c2ccc(S(=O)(=O)N3CCCc4ccccc43)cc2)o1	DT40 TDP1 CPT inconclusive, TDP1 cell noCPT 11µM
COc1ccc(-c2cccc(NS(=O)(=O)c3cccs3)c2)nn1	DT40 TDP1 CPT inconclusive, TDP1 cell noCPT inconclusive (no result: ASM inhibitor, IL1B secr inh)
COc1ccc2nc(NC(=O)C3CCN(S(=O)(=O)c4cccc5nsnc45)CC3)sc2c1	DT40 TDP1 CPT 15µM, TDP1 cell noCPT inconclusive, IL1B secr inh -77
NC(=O)c1cc2cc(Br)ccc2oc1=NCc1ccccc1	IL1B secr inh -64.6
CC1(Cc2ccccc2OC(F)(F)F)C(=O)Nc2ccc(S(=O)(=O)NC3CCCCC3)cc21 (stereo unspecified)	DT40 TDP1 CPT inconclusive, TDP1 cell noCPT inconclusive, TGFb inhibitor 12.6µM (no result: ASM inhibitor)
Cc1nn(-c2ccccc2)c(Cl)c1C1C(C#N)=C(N)OC2=C1C(=O)CC(C)(C)C2 (stereo unspecified)	DT40 TDP1 CPT inconclusive, TDP1 cell noCPT inconclusive
Cc1cc(C)c(CN2CCN(C(=O)Cn3cnc4c(NCc5ccccc5)ncnc43)CC2)c(C)c1	DT40 TDP1 CPT 5.8µM, TDP1 cell noCPT 1.8µM, TGFb inhibitor inconclusive, IL1B secr inh inconclusive
COc1cccc(CN2C(=O)C(C)N(C(=O)c3ccccc3)c3ccccc32)c1 (stereo unspecified)	DT40 TDP1 CPT 13µM, TDP1 cell noCPT 6.5µM
CCCCN(C)S(=O)(=O)c1ccc(C(=O)N=c2sc3cc(NC(C)=O)ccc3n2C)cc1	DT40 TDP1 CPT inconclusive
O=C(NCCC1CCCCN1S(=O)(=O)c1ccccc1)C(=O)Nc1ccc(F)cc1F (stereo unspecified)	DT40 TDP1 CPT 18.4µM, TDP1 cell noCPT 18.4µM, IL1B secr inh inconclusive
CC1=C(C(=O)Nc2c(C)cc(C)cc2C)C2(CCN(C(C)C)CC2)OC1=O	none (no result: ASM inhibitor, IL1B secr inh)
CSCc1ccc(C(=O)NCCSc2ccc(Br)cc2)cc1	DT40 TDP1 CPT inconclusive, TDP1 cell noCPT inconclusive
O=C(NCc1ccc(F)cc1)C1CCN(S(=O)(=O)N2CCCC2)CC1	DT40 TDP1 CPT inconclusive, TDP1 cell noCPT 16µM
COc1ccc(OCC(=O)N2c3ccccc3CC2C)c([N+](=O)[O-])c1 (stereo unspecified)	DT40 TDP1 CPT inconclusive, TDP1 cell noCPT inconclusive
CCN(CC)CCN(C)c1ccc(/C=C/c2ccnc3ccccc23)cc1	DT40 TDP1 CPT inconclusive, TDP1 cell noCPT inconclusive, TGFb inhibitor inconclusive (no result: ASM inhibitor, IL1B secr inh)
COc1ccc(Cl)cc1-c1nc(-c2ccc(NC(=O)c3cccs3)cc2)no1	DT40 TDP1 CPT inconclusive, TDP1 cell noCPT 20.6µM
Cc1ccc(Cn2cc(CCC(=O)NCc3ccccc3F)c3ccccc32)cc1	none (no result: ASM inhibitor, IL1B secr inh)
O=C(c1ccccc1Br)N(Cc1ccco1)C1CCS(=O)(=O)C1 (stereo unspecified)	none (no result: ASM inhibitor, IL1B secr inh)
CCc1ccc(NC(=O)Cn2cnc3sc(C)c(S(=O)(=O)N4CCOCC4)c3c2=O)cc1	DT40 TDP1 CPT inconclusive, TDP1 cell noCPT inconclusive
Cc1c(C(=O)Nc2ccc3c4c(cccc24)CC3)cccc1[N+](=O)[O-]	DT40 TDP1 CPT inconclusive, TDP1 cell noCPT 16µM

Screening data: PubChem, National Center for Advancing Translational Sciences (NCATS)
